PubChem BioAssay AID1159580 (chemical genetic matrix, 2015)
Out of some 5,500 compounds screened, about 2,000 (36%) were called active. Not shown: some 18% with an inconclusive outcome. No stated cut-off is given here; in the data, active means normalized growth mostly below about 0.91 (no sharp cut-off); inconclusive means no clear call, values can overlap the other calls; inactive means mostly above about 0.92. The list shows a part of the results.

Experiment: chemical genetic growth profiling, strain panel (AID 1159580);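 further: tested at 20 µM; growth read once vehicle control cultures reached saturation at 30 °C; 1 = growth at the plate median or of vehicle wells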
Settings: S. cerevisiae deletion strains, growth OD
[1] = locus YAL013W, strain DEP1, stronger effect = lower value
[2] = locus YBR229C, strain ROT2, stronger effect = lower value
[3] = locus YDL101C, strain DUN1, stronger effect = lower value
[4] = locus YDR150W, strain NUM1, stronger effect = lower value
[5] = locus YEL061C, strain CIN8, stronger effect = lower value
[6] = locus YGR078C, strain PAC10, stronger effect = lower value
[7] = locus YHR030C, strain SLT2, stronger effect = lower value
[8] = locus YHR087W, strain rtc3, stronger effect = lower value
[9] = locus YJL187C, strain SWE1, stronger effect = lower value
[10] = locus YJR043C, strain POL32, stronger effect = lower value
[11] = locus YJR075W, strain HOC1, stronger effect = lower value
[12] = locus YLR039C, strain RIC1, stronger effect = lower value
[13] = locus YLR058C, strain SHM2 (second series), stronger effect = lower value
[14] = locus YLR085C, strain ARP6, stronger effect = lower value
[15] = locus YLR262C, strain YPT6, stronger effect = lower value
[16] = locus YML094W, strain GIM5, stronger effect = lower value
[17] = locus YMR219W, strain ESC1, stronger effect = lower value
[18] = locus YMR263W, strain SAP30, stronger effect = lower value
[19] = locus YNL153C, strain GIM3, stronger effect = lower value
[20] = locus YNL298W, strain CLA4 (second series), stronger effect = lower value
[21] = locus YNL322C, strain KRE1, stronger effect = lower value
[22] = locus YNR030W, strain Alg12, stronger effect = lower value
[23] = locus YPL055C, strain LGE1, stronger effect = lower value
[24] = locus YPL241C, strain CIN2, stronger effect = lower value
[25] = locus YPR135W, strain CTF4, stronger effect = lower value
[26] = locus YAR019C, strain CDC15, stronger effect = lower value
[27] = locus YBL105C, strain PKC1, stronger effect = lower value
[28] = locus YBR135W, strain CKS1, stronger effect = lower value
[29] = locus YBR136W, strain MEC1, stronger effect = lower value
[30] = locus YBR160W, strain CDC28, stronger effect = lower value
[31] = locus YDL017W, strain CDC7, stronger effect = lower value
[32] = locus YDL028C, strain MPS1, stronger effect = lower value
[33] = locus YDL108W, strain KIN28, stronger effect = lower value
[34] = locus YDL132W, strain cdc53, stronger effect = lower value
[35] = locus YDL214C, strain PRR2, stronger effect = lower value
[36] = locus YDR052C, strain DBF4, stronger effect = lower value
[37] = locus YDR054C, strain cdc34, stronger effect = lower value
[38] = locus YDR226W, strain ADK1, stronger effect = lower value
[39] = locus YDR477W, strain SNF1, stronger effect = lower value
[40] = locus YER123W, strain YCK3, stronger effect = lower value
[41] = locus YER133W, strain GLC7, stronger effect = lower value
[42] = locus YFL009W, strain cdc4, stronger effect = lower value
[43] = locus YFL029C, strain CAK1, stronger effect = lower value
[44] = locus YFR003C, strain YPI1, stronger effect = lower value
[45] = locus YFR019W, strain FAB1, stronger effect = lower value
[46] = locus YFR028C, strain CDC14, stronger effect = lower value
[47] = locus YGR040W, strain KSS1, stronger effect = lower value
[48] = locus YGR052W, strain FMP48, stronger effect = lower value
[49] = locus YGR092W, strain DBF2, stronger effect = lower value
[50] = locus YHR079C, strain IRE1, stronger effect = lower value
[51] = locus YHR082C, strain KSP1, stronger effect = lower value
[52] = locus YHR205W, strain SCH9, stronger effect = lower value
[53] = locus YIL147C, strain SLN1, stronger effect = lower value
[54] = locus YJL095W, strain BCK1, stronger effect = lower value
[55] = locus YJL128C, strain PBS2, stronger effect = lower value
[56] = locus YJL157C, strain FAR1, stronger effect = lower value
[57] = locus YJR016C, strain ILV3, stronger effect = lower value
[58] = locus YJR066W, strain TOR1 (second series), stronger effect = lower value
[59] = locus YJR066W, strain TOR1, stronger effect = lower value
[60] = locus YKL048C, strain ELM1, stronger effect = lower value
[61] = locus YKL067W, strain YNK1, stronger effect = lower value
[62] = locus YKL101W, strain HSL1, stronger effect = lower value
[63] = locus YKL193C, strain SDS22, stronger effect = lower value
[64] = locus YKL203C, strain TOR2, stronger effect = lower value
[65] = locus YLR113W, strain HOG1, stronger effect = lower value
[66] = locus YLR133W, strain CKI1, stronger effect = lower value
[67] = locus YLR403W, strain SFP1, stronger effect = lower value
[68] = locus YML070W, strain DAK1, stronger effect = lower value
[69] = locus YMR001C, strain CDC5, stronger effect = lower value
[70] = locus YMR205C, strain PFK2 (second series), stronger effect = lower value
[71] = locus YMR277W, strain FCP1, stronger effect = lower value
[72] = locus YNL006W, strain LST8, stronger effect = lower value
[73] = locus YNL020C, strain ARK1, stronger effect = lower value
[74] = locus YNL161W, strain CBK1, stronger effect = lower value
[75] = locus YNL183C, strain NPR1, stronger effect = lower value
[76] = locus YNL207W, strain RIO2, stronger effect = lower value
[77] = locus YNL222W, strain SSU72, stronger effect = lower value
[78] = locus YNL307C, strain MCK1 (second series), stronger effect = lower value
[79] = locus YOL078W, strain AVO1, stronger effect = lower value
[80] = locus YOL136C, strain PFK27, stronger effect = lower value
[81] = locus YOR061W, strain CKA2, stronger effect = lower value
[82] = locus YOR119C, strain RIO1, stronger effect = lower value
[83] = locus YOR231W, strain MKK1, stronger effect = lower value
[84] = locus YOR329C, strain SCD5, stronger effect = lower value
[85] = locus YPL031C, strain PHO85, stronger effect = lower value
[86] = locus YPL153C, strain RAD53, stronger effect = lower value
[87] = locus YPL204W, strain HRR25, stronger effect = lower value
[88] = locus YPL209C, strain IPL1, stronger effect = lower value
[89] = locus YPL256C, strain CLN2, stronger effect = lower value
[90] = locus YPR025C, strain CCL1, stronger effect = lower value
[91] = locus YPR106W, strain ISR1, stronger effect = lower value
[92] = locus YPR111W, strain DBF20, stronger effect = lower value
[93] = strain NNK1, stronger effect = lower value
[94] = strain TSCII, stronger effect = lower value

Measured: normalized growth

N#C/C(=C\c1cccn1-c1ccc(OC(F)(F)F)cc1)S(=O)(=O)c1ccccc1
active: [14] 1.23 [resistant] | [25] 1.38 [resistant]
inactive: [1] 1.05 | [2] 1 | [3] 0.982 | [4] 1.03 | [5] 1.02 | [6] 1.02 | [7] 1.04 | [8] 1.02 | [9] 1.01 | [10] 0.986 | [11] 0.988 | [12] 1 | [13] 0.995 | [15] 0.976 | [16] 1.07 | [17] 1.01 | [18] 1 | [19] 1.03 | [20] 1.03 | [21] 1 | [22] 1.05 | [23] 1.14 | [24] 1.09

CC1(C)OC(=O)C(=Cc2cccn2-c2ccc(C(F)(F)F)cc2)C(=O)O1
active: [7] 0.686 | [65] 0.711 | [89] 0.777
inactive: [26] 1.01 | [27] 1.03 | [28] 1.04 | [29] 1.03 | [30] 1.02 | [31] 1.04 | [32] 1.01 | [3] 1 | [33] 1.02 | [34] 1.03 | [35] 0.913 | [36] 1.01 | [37] 1.02 | [38] 1.03 | [39] 0.908 | [40] 0.896 | [41] 0.963 | [42] 1.02 | [43] 0.998 | [44] 1.03 | [45] 0.941 | [46] 0.999 | [47] 0.921 | [48] 0.954 | [49] 0.921 | [50] 0.86 | [51] 0.901 | [52] 0.775 | [53] 1.02 | [54] 0.844 | [55] 0.931 | [56] 0.946 | [57] 1.01 | [58] 0.958 | [59] 0.844 | [60] 0.88 | [61] 0.912 | [62] 0.885 | [63] 1.02 | [64] 1.01 | [66] 0.916 | [67] 0.898 | [68] 0.912 | [69] 1 | [70] 0.93 | [71] 1 | [72] 1 | [73] 0.914 | [74] 1.03 | [75] 0.917 | [76] 1.03 | [77] 1.02 | [78] 0.859 | [79] 1.01 | [80] 0.884 | [81] 0.818 | [82] 0.944 | [83] 0.83 | [84] 1.03 | [85] 0.917 | [86] 0.901 | [87] 0.905 | [88] 1.03 | [90] 1.03 | [91] 0.99 | [92] 0.964 | [93] 0.988 | [94] 0.991

N#C/C(=C\c1ccc(Oc2ccccc2)nc1)S(=O)(=O)c1ccccc1
inactive: [1] 0.996 | [2] 1 | locus YCL061C, strain MRC1, stronger effect = lower value 0.976 | [3] 1 | [4] 0.984 | [5] 1.01 | [6] 1 | [7] 0.978 | [8] 1 | [9] 0.993 | [10] 0.981 | [11] 0.99 | locus YKL190W, strain CNB1, stronger effect = lower value 1 | [12] 0.95 | [13] 1.01 | [14] 0.998 | [15] 1.02 | [16] 1.02 | [17] 1 | [18] 0.956 | locus YMR307W, strain GAS1, stronger effect = lower value 0.884 | [19] 0.993 | [20] 0.939 | [21] 1 | [22] 0.997 | locus YOL006C, strain TOP1, stronger effect = lower value 0.922 | [23] 0.988 | [24] 0.996 | [25] 0.955

CC1(C)OC(=O)C(=Cc2cccn2-c2ccc(OC(F)(F)F)cc2)C(=O)O1
active: [7] 0.673 | [65] 0.768 | [89] 0.782
inactive: [26] 0.966 | [27] 0.995 | [28] 0.996 | [29] 0.987 | [30] 0.985 | [31] 0.999 | [32] 0.972 | [3] 0.979 | [33] 0.989 | [34] 0.99 | [35] 0.899 | [36] 0.989 | [37] 0.972 | [38] 0.963 | [39] 0.898 | [40] 0.884 | [41] 0.944 | [42] 0.96 | [43] 0.967 | [44] 0.993 | [45] 0.942 | [46] 0.964 | [47] 0.91 | [48] 0.921 | [49] 0.881 | [50] 0.875 | [51] 0.861 | [52] 0.801 | [53] 0.976 | [54] 0.832 | [55] 0.918 | [56] 0.948 | [57] 0.979 | [58] 0.987 | [59] 0.829 | [60] 0.931 | [61] 0.915 | [62] 0.89 | [63] 0.973 | [64] 0.989 | [66] 0.923 | [67] 0.92 | [68] 0.909 | [69] 0.97 | [70] 0.93 | [71] 0.954 | [72] 0.975 | [73] 0.922 | [74] 0.982 | [75] 0.894 | [76] 0.986 | [77] 0.98 | [78] 0.887 | [79] 0.973 | [80] 0.908 | [81] 0.916 | [82] 0.936 | [83] 0.827 | [84] 0.986 | [85] 0.914 | [86] 0.916 | [87] 0.923 | [88] 0.991 | [90] 1 | [91] 0.967 | [92] 0.939 | [93] 0.976 | [94] 0.968
